The record followed here is PubChem BioAssay (NCI).

About 83,000 compounds went through this panel and 20% of them were active in at least one assay; those are over-represented in the sample as a whole.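 How to read the values: 0–100, growth inhibition (40 = 60% inhibited); 0, no net growth; -100 to 0, cell death (-40 = 40% of starting cells died; -100 = all dead).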 Unmarked numbers belong to inactive results. Calls of active or inactive are those of the source.

In this test the test system is LOX IMVI melanoma. As to the kind of experiment: NCI-60 one-dose screen, 48 h (100 = growth as untreated, 0 = no growth, -100 = all killed). The settings on record: 10 µM unless noted. On the procedure: Growth inhibition of the LOX IMVI human tumor cell line is measured as a screen for anti-cancer activity. Cells are grown in 96 well plates and exposed to the test compound for 48 hours. Compounds are tested at a single concentration, which is 10^-5 M for most compounds. The reported endpoint is percent growth (GI% or GIPRCNT), where numbers from 0 - 100% represent growth inhibition, and numbers from -100% - 0 represent cell death. For example, a value of 40 represents 60% growth inhibition. A value of 0 means no net growth occurred over the course of the experiment. A value of -40 indicates 40% of cells at the beginning of the experiment died by the end of the experiment. A value of -100 means all cells are dead at the end of the experiment.
NCI-60 Human Tumor Cell Lines Screen was performed using the standard one-dose NCI protocol, which is described in more detail at https://dtp.cancer.gov/discovery_development/nci-60/default.htm.
Compounds with GIPRCNT values below 10 were considered active. Activity score was based on GIPRCNT using the following formula: […]
Score is 0 for GIPRCNT values of 100 or above, 50 for GIPRCNT values of 0, and 100 for GIPRCNT values of -100.
For `O=C1/C(=C/c2ccccc2F)CN(C(=O)C(Cl)Cl)C/C1=C\c1ccccc1F`, the growth was -86.4% (active).

`O=C(/C=C/c1ccc(Oc2ccc(Br)cc2)cc1)c1ccc(Br)cc1`: the growth is 96.2%.

For `O=C1/C(=C\c2ccccn2)c2ccccc2N1c1c(Cl)cccc1Cl`, the growth was -89.2% (active).

On to `Cc1n[nH]c2ccc(Br)cc2c1=O`, for which the growth is 101%.

For `Fc1cc(Nc2ccc3c(OCCCN4CCOCC4)cccc3n2)ccc1Cl`, the growth was -78.7% (active).

In the case of `CC1(C)CC[C@]2(C(=O)N[C@H](CO)Cc3ccccc3)CC[C@]3(C)C(=CC[C@@H]4[C@@]5(C)CCCNC(C)(C)[C@@H]5CC[C@]43C)[C@@H]2C1`, the growth was 69.6%.

Regarding `COc1cc(/C=N/Nc2ccc(Br)cc2)cc(OC)c1OC`, the growth was 13.5%.

With `O=C(NNC(=O)c1nc2cc(F)ccc2n2cccc12)c1cnccn1`, the growth is 26.7%.

`CN1CCN(Cc2ccc(NC(=O)c3cncc(C#Cc4cnc(N)c5ncccc45)c3)cc2C(F)(F)F)CC1`: the growth was -83.6% (active).

Consider `CN1CCN(Cc2ccc(NC(=O)c3cncc(C#Cc4cnc5ccc(Cl)nn45)c3)cc2C(F)(F)F)CC1`, for which the growth was -44.3% (active).

With `COc1ccc(/C=C(/C(=O)n2cnnn2)c2cc(OC)c(OC)c(OC)c2)cc1`, the growth was 37%.

With `CN(C)S(=O)(=O)Oc1ccc(-c2sc3cc(OS(=O)(=O)N(C)C)ccc3c2C(=O)c2ccc(OCCN3CCCCC3)cc2)cc1`, the growth is 32.7%.

Turning to `COc1ccc2cc(-c3ccnc4c(N=Nc5ccc(Cl)cc5)c(N)nn34)ccc2c1`, the growth is 102%.

For `CC1(C)C(N)=Nc2cc(OCCCN3Cc4ccccc4C3)c(OCC3CC3)cc21`, the growth is 33.7%.

As to `CCNC(=O)Oc1ccc(/C(=C(/CC)Cc2ccccc2)c2ccc(OCCN3CCCC3)cc2)cc1`, the growth is 91.4%.

For the molecule `CN1CCN(C(=O)C(C)(C)c2ccc(C(=O)Nc3cn4cc(-c5ccncc5)ccc4n3)cc2)CC1`, the growth was -19.9% (active).

Turning to `O=C(Cc1cccc(OC(F)(F)F)c1)Nc1ccc(CCCCc2nnc(NC(=O)Cc3ccccn3)s2)nn1`, the growth is 82.8%.

Take `COC(=O)c1c2c(c(C)[n+]([O-])c1C)C(=O)C(NCc1cccc(Cl)c1)=CC2=O`: the growth is 11.7%.

Consider `CC1=C2[C@@H](CC1)[C@]1(C)O[C@@](c3ccccc3)(C[C@H]1OC(=O)CO)[C@H]2OC(=O)/C=C/c1ccccc1`, for which the growth was 82.1%.

For the molecule `O=S1(=O)C=C(c2ccccc2)C(c2ccccc2)=C1`, the growth is -69.4% (active).

In the case of `CSC1=Nc2c(c(C)c(-c3ccccc3)n2CCCC(=O)O)C2=NC(=O)C[C@H](C)N12`, the growth is 94.9%.

Turning to `Cc1cccc(Oc2ccc(Nc3ncnc4ccc(NC(=O)CN5CCN(C)CC5)cc34)cc2Cl)c1`, the growth is -94.2% (active).

On to `Cc1ccc2nc(NC(=O)CSc3nc(-c4ccccc4)c(C#N)c4nnnn34)sc2c1`, for which the growth was 96.3%.

Consider `COc1ccc(C(O)c2cc3c(N)c(C(=O)Nc4cccc(Cl)c4C)sc3nc2C)cc1` (stereo not given), for which the growth is 22%.

Regarding `CCN(CC)c1ccc(/C=N/NC(=O)Cc2ccc(Nc3ccnc(C(F)(F)F)c3)cc2)c(O)c1`, the growth was 6.64% (active).

Turning to `CCc1ccc(CCC(=O)Nc2ncc(Cc3cc(Cl)ccc3Cl)s2)o1`, the growth was 30.2%.

On to `CC1(C)[C@@H](O[C@@H]2OC[C@@H](O[C@@H]3O[C@H](CO)[C@@H](O)[C@H](O)[C@H]3O[C@@H]3OC[C@@H](O)[C@H](O)[C@H]3O)[C@H](O)[C@H]2O[C@@H]2O[C@H](CO)[C@@H](O)[C@H](O)[C@H]2O)CC[C@]2(C)[C@H]3CC[C@]45OC[C@@]6(CC[C@](C)(C=O)C[C@H]64)[C@H](O)C[C@@]5(C)[C@]3(C)CC[C@@H]12`, for which the growth was -73.2% (active).

As for `CCCCNC(=O)Oc1ccc(/C(=C(/C)Cc2ccc(OC)cc2)c2ccc(OCCN3CCCCC3)cc2)cc1`, the growth was 70.4%.

For `O=C(c1c[nH]c2ccccc12)c1n[nH]c(=S)n1-c1cccc(Br)c1`, the growth was 93.2%.

`Cc1ccc(C=C2C(=O)NC(=O)NC2=O)cc1`: the growth was 98.6%.

On to `O=C(NNc1cnccn1)c1nc2cc(F)ccc2n2cccc12`, for which the growth is -53.5% (active).

Regarding `Cc1ccc(-c2csc(N(C(=O)N3CCN(c4cc5c(cc4F)c(=O)c(C(=O)O)cn5C4CC4)CC3)c3ccccc3)n2)cc1`, the growth is 7.08% (active).

Turning to `CC1=C(CCC(C)NCc2ccc(OCCCN3CCCCC3)cc2)C(C)(C)CCC1` (stereo not given), the growth was -88.7% (active).

On to `COc1cc2nc3sc(C(=O)Nc4ccc(C(=O)OC(C)C)cc4)c(C(=O)Nc4ccc(Cl)cc4C)n3c(=O)c2cc1OC`, for which the growth was 69.7%.

As for `COc1cc(/C=C/C(=O)c2ccc(-n3cc(CN4CCN(c5cc6c(cc5F)c(=O)c(C(=O)O)cn6C5CC5)CC4)nn3)cc2)ccc1O`, the growth was 36.9%.

Regarding `COc1cccc(/C=C/C(=O)c2cccc(Nc3nc(Nc4ccccc4)nc(Nc4ccccc4)n3)c2)c1`, the growth was 74.4%.

For the molecule `CC(C)(C)c1cc(Cl)c(O)c(CNCCO)c1`, the growth was 101%.

In the case of `c1ccc2c(c1)CCCc1nnc3nc4ccccc4n3c1-2`, the growth is 33.7%.

As for `CN1CCN(CCOc2ccc(-c3cnc4c(-c5ccc(F)cc5)cnn4c3)cc2)CC1`, the growth is -78.5% (active).

With `O=S(=O)(Oc1ccc(Br)cc1)c1ccc(Cl)cc1`, the growth was 95.1%.
